# PubChem BioAssay AID1159580 (chemical genetic matrix, 2015)
# Hit rate of the full screen: of about 5,500 compounds, about 2,000 (36%) were called active. Another 18% or so got no clear call; they are omitted. Some of the results follow. Unmarked numbers belong to inactive results. Rule as the data show it: active = normalized growth mostly below about 0.91 (no sharp cut-off); inconclusive = no clear call, values can overlap the other calls; inactive = mostly above about 0.92.
# Assay: chemical genetic growth profiling, strain panel (AID 1159580);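 also: tested at 20 µM; growth read once vehicle control cultures reached saturation at 30 °C; 1 = growth at the plate median or of vehicle wells; lower values mean less growth of the strain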
# Settings: S. cerevisiae deletion strains, growth OD
# [1] = locus YAR019C, strain CDC15, active compounds read low
# [2] = locus YBL105C, strain PKC1, active compounds read low
# [3] = locus YBR135W, strain CKS1, active compounds read low
# [4] = locus YBR136W, strain MEC1, active compounds read low
# [5] = locus YBR160W, strain CDC28, active compounds read low
# [6] = locus YDL017W, strain CDC7, active compounds read low
# [7] = locus YDL028C, strain MPS1, active compounds read low
# [8] = locus YDL101C, strain DUN1, active compounds read low
# [9] = locus YDL108W, strain KIN28, active compounds read low
# [10] = locus YDL132W, strain cdc53, active compounds read low
# [11] = locus YDL214C, strain PRR2, active compounds read low
# [12] = locus YDR052C, strain DBF4, active compounds read low
# [13] = locus YDR054C, strain cdc34, active compounds read low
# [14] = locus YDR226W, strain ADK1, active compounds read low
# [15] = locus YDR477W, strain SNF1, active compounds read low
# [16] = locus YER123W, strain YCK3, active compounds read low
# [17] = locus YER133W, strain GLC7, active compounds read low
# [18] = locus YFL009W, strain cdc4, active compounds read low
# [19] = locus YFL029C, strain CAK1, active compounds read low
# [20] = locus YFR003C, strain YPI1, active compounds read low
# [21] = locus YFR019W, strain FAB1, active compounds read low
# [22] = locus YFR028C, strain CDC14, active compounds read low
# [23] = locus YGR040W, strain KSS1, active compounds read low
# [24] = locus YGR052W, strain FMP48, active compounds read low
# [25] = locus YGR092W, strain DBF2, active compounds read low
# [26] = locus YHR030C, strain SLT2, active compounds read low
# [27] = locus YHR079C, strain IRE1, active compounds read low
# [28] = locus YHR082C, strain KSP1, active compounds read low
# [29] = locus YHR205W, strain SCH9, active compounds read low
# [30] = locus YIL147C, strain SLN1, active compounds read low
# [31] = locus YJL095W, strain BCK1, active compounds read low
# [32] = locus YJL128C, strain PBS2, active compounds read low
# [33] = locus YJL157C, strain FAR1, active compounds read low
# [34] = locus YJR016C, strain ILV3, active compounds read low
# [35] = locus YJR066W, strain TOR1 (second series), active compounds read low
# [36] = locus YJR066W, strain TOR1, active compounds read low
# [37] = locus YKL048C, strain ELM1, active compounds read low
# [38] = locus YKL067W, strain YNK1, active compounds read low
# [39] = locus YKL101W, strain HSL1, active compounds read low
# [40] = locus YKL193C, strain SDS22, active compounds read low
# [41] = locus YKL203C, strain TOR2, active compounds read low
# [42] = locus YLR113W, strain HOG1, active compounds read low
# [43] = locus YLR133W, strain CKI1, active compounds read low
# [44] = locus YLR403W, strain SFP1, active compounds read low
# [45] = locus YML070W, strain DAK1, active compounds read low
# [46] = locus YMR001C, strain CDC5, active compounds read low
# [47] = locus YMR205C, strain PFK2 (second series), active compounds read low
# [48] = locus YMR277W, strain FCP1, active compounds read low
# [49] = locus YNL006W, strain LST8, active compounds read low
# [50] = locus YNL020C, strain ARK1, active compounds read low
# [51] = locus YNL161W, strain CBK1, active compounds read low
# [52] = locus YNL183C, strain NPR1, active compounds read low
# [53] = locus YNL207W, strain RIO2, active compounds read low
# [54] = locus YNL222W, strain SSU72, active compounds read low
# [55] = locus YNL307C, strain MCK1 (second series), active compounds read low
# [56] = locus YOL078W, strain AVO1, active compounds read low
# [57] = locus YOL136C, strain PFK27, active compounds read low
# [58] = locus YOR061W, strain CKA2, active compounds read low
# [59] = locus YOR119C, strain RIO1, active compounds read low
# [60] = locus YOR231W, strain MKK1, active compounds read low
# [61] = locus YOR329C, strain SCD5, active compounds read low
# [62] = locus YPL031C, strain PHO85, active compounds read low
# [63] = locus YPL153C, strain RAD53, active compounds read low
# [64] = locus YPL204W, strain HRR25, active compounds read low
# [65] = locus YPL209C, strain IPL1, active compounds read low
# [66] = locus YPL256C, strain CLN2, active compounds read low
# [67] = locus YPR025C, strain CCL1, active compounds read low
# [68] = locus YPR106W, strain ISR1, active compounds read low
# [69] = locus YPR111W, strain DBF20, active compounds read low
# [70] = strain NNK1, active compounds read low
# [71] = strain TSCII, active compounds read low
structure (smiles),measurement,setting,value
N#CC1=C(N)C(C#N)(C#N)C2(CCCCC2)C2CCCC=C12 (stereo unspecified),normalized growth,[1],0.984
same,normalized growth,[2],0.982
same,normalized growth,[3],0.979
same,normalized growth,[4],0.982
same,normalized growth,[5],0.982
same,normalized growth,[6],0.98
same,normalized growth,[7],0.985
same,normalized growth,[8],0.983
same,normalized growth,[9],0.988
same,normalized growth,[10],0.98
same,normalized growth,[11],0.993
same,normalized growth,[12],0.977
same,normalized growth,[13],0.973
same,normalized growth,[14],0.983
same,normalized growth,[15],0.982
same,normalized growth,[16],0.984
same,normalized growth,[17],0.978
same,normalized growth,[18],0.978
same,normalized growth,[19],0.973
same,normalized growth,[20],0.985
same,normalized growth,[21],0.985
same,normalized growth,[22],0.985
same,normalized growth,[23],0.971
same,normalized growth,[24],1.05
same,normalized growth,[25],0.958
same,normalized growth,[26],0.972
same,normalized growth,[27],0.989
same,normalized growth,[28],0.975
same,normalized growth,[29],0.953
same,normalized growth,[30],0.985
same,normalized growth,[31],0.951
same,normalized growth,[32],0.961
same,normalized growth,[33],0.991
same,normalized growth,[34],0.989
same,normalized growth,[35],0.969
same,normalized growth,[36],0.968
same,normalized growth,[37],0.985
same,normalized growth,[38],1
same,normalized growth,[39],0.98
same,normalized growth,[40],0.981
same,normalized growth,[41],1.02
same,normalized growth,[42],0.959
same,normalized growth,[43],1
same,normalized growth,[44],0.979
same,normalized growth,[45],0.989
same,normalized growth,[46],0.98
same,normalized growth,[47],1
same,normalized growth,[48],0.985
same,normalized growth,[49],0.99
same,normalized growth,[50],0.998
same,normalized growth,[51],0.979
same,normalized growth,[52],0.963
same,normalized growth,[53],0.971
same,normalized growth,[54],0.982
same,normalized growth,[55],0.995
same,normalized growth,[56],0.979
same,normalized growth,[57],0.99
same,normalized growth,[58],1
same,normalized growth,[59],0.995
same,normalized growth,[60],0.973
same,normalized growth,[61],0.979
same,normalized growth,[62],0.978
same,normalized growth,[63],0.96
same,normalized growth,[64],0.971
same,normalized growth,[65],0.988
same,normalized growth,[66],0.965
same,normalized growth,[67],0.98
same,normalized growth,[68],0.986
same,normalized growth,[69],0.987
same,normalized growth,[70],0.985
same,normalized growth,[71],0.979
CCN(CC)CCCCCCCCOC(=O)c1cc(OC)c(OC)c(OC)c1,normalized growth,"locus YAL040C, strain CLN3, active compounds read low",1.01
same,normalized growth,"locus YDR363W, strain ESC2, active compounds read low",1.01
same,normalized growth,"locus YER002W, strain NOP16, active compounds read low",0.999
same,normalized growth,"locus YGR078C, strain PAC10, active compounds read low",1.01
same,normalized growth,"locus YNL175C, strain NOP13, active compounds read low",1.01
same,normalized growth,"locus YNL197C, strain WHI3, active compounds read low",1.02
same,normalized growth,"locus YNL224C, strain SQS1, active compounds read low",0.985
same,normalized growth,"locus YNL322C, strain KRE1, active compounds read low",0.992
same,normalized growth,"locus YOR083W, strain WHI5 (second series), active compounds read low",1.03
COc1cc(N=Cc2cc(Cl)cc(Cl)c2OS(=O)(=O)c2ccc(C)cc2)c(OC)cc1Cl,normalized growth,[1],0.935
same,normalized growth,[2],0.948
same,normalized growth,[3],0.943
same,normalized growth,[4],0.944
same,normalized growth,[5],0.927
same,normalized growth,[6],0.957
same,normalized growth,[7],0.921
same,normalized growth,[8],0.951
same,normalized growth,[9],0.936
same,normalized growth,[10],0.942
same,normalized growth,[11],0.891
same,normalized growth,[12],0.958
same,normalized growth,[13],0.947
same,normalized growth,[14],0.946
same,normalized growth,[15],0.914
same,normalized growth,[16],0.896
same,normalized growth,[17],0.929
same,normalized growth,[18],0.926
same,normalized growth,[19],0.932
same,normalized growth,[20],0.952
same,normalized growth,[21],0.955
same,normalized growth,[22],0.919
same,normalized growth,[23],0.918
same,normalized growth,[24],0.917
same,normalized growth,[25],0.849
same,normalized growth,[26],0.651 (active)
same,normalized growth,[27],0.794
same,normalized growth,[28],0.829
same,normalized growth,[29],0.846
same,normalized growth,[30],0.949
same,normalized growth,[31],0.903
same,normalized growth,[32],0.884
same,normalized growth,[33],0.928
same,normalized growth,[34],0.963
same,normalized growth,[35],0.943
same,normalized growth,[36],0.805
same,normalized growth,[37],0.939
same,normalized growth,[38],0.897
same,normalized growth,[39],0.902
same,normalized growth,[40],0.946
same,normalized growth,[41],0.991
same,normalized growth,[42],0.85 (active)
same,normalized growth,[43],0.906
same,normalized growth,[44],0.911
same,normalized growth,[45],0.902
same,normalized growth,[46],0.934
same,normalized growth,[47],0.923
same,normalized growth,[48],0.922
same,normalized growth,[49],0.955
same,normalized growth,[50],0.903
same,normalized growth,[51],0.95
same,normalized growth,[52],0.941
same,normalized growth,[53],0.952
same,normalized growth,[54],0.92
same,normalized growth,[55],0.921
same,normalized growth,[56],0.94
same,normalized growth,[57],0.881
same,normalized growth,[58],0.945
same,normalized growth,[59],0.924
same,normalized growth,[60],0.845
same,normalized growth,[61],0.958
same,normalized growth,[62],0.926
same,normalized growth,[63],0.911
same,normalized growth,[64],0.906
same,normalized growth,[65],0.947
same,normalized growth,[66],0.86 (active)
same,normalized growth,[67],0.948
same,normalized growth,[68],0.942
same,normalized growth,[69],0.901
same,normalized growth,[70],0.943
same,normalized growth,[71],0.935
